Source: PubChem (National Center for Advancing Translational Sciences (NCATS))
TDP1 cell noCPT – qHTS for Inhibitors of human tyrosyl-DNA phosphodiesterase 1 (TDP1): qHTS in cells in absence of CPT; DT40 Tdp1-/- hTDP1 cells, no CPT, ATP luminescence, 48 h; Potency, µM (highest dose often 46.2 µM), usual class: inhibitors; 420,000 tested, 15% active; AID 686978, 2013; also: nearly all actives have a fitted effect of over 55% in size
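Cells were dispensed at 400 per well, compounds added by pin tool, plates incubated ≥48 hr at 37 °C, then CellTiter-Glo added for 30 min at room temperature before luminescence reading. Line: DT40 Tdp1-/- complemented with hTDP1; camptothecin omitted.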
ELG1 DNA repair – blocks ELG1-dependent DNA repair in HEK293T cells; 330,000 tested, 2.3% active; Potency, µM (top dose mostly 46.1 µM), hits mostly inhibitors; AID 504467; HEK293T ELG1-luciferase reporter, luminescence, 16 h; DNA damage induced by 5-fluorouridine; also: nearly all actives have a fitted effect of over 55% in size
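Step one: seed 2,000 cells per well. Step two: pin-transfer compound or DMSO alongside 5-fluorouridine. Step three: incubate 16 hr, 37 °C, 5% CO2. Step four: add ONE-Glo, wait 30 min, read luminescence.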
DT40 TDP1 CPT – DT40-hTDP1 cell growth loss with CPT; chicken DT40 Tdp1-/-;hTDP1 cells + 20 nM CPT, ATP luminescence, 48 h; Potency, µM (titrated, usually from 46.2 µM), actives largely listed as inhibitors; 420,000 tested, 12% active; AID 686979; also: nearly all actives have a fitted effect of over 55% in size
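Chicken DT40 Tdp1-/- cells complemented with human TDP1, 400 cells/well, exposed to compounds plus 20 nM camptothecin for at least 48 h at 37 C; viability read as ATP content by CellTiter-Glo luminescence.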
IL-1B inflam inh – inflammasome signaling inhibition, IL-1 beta readout; THP-1 LPS/ATP IL-1B secretion, AlphaLISA, 16 h; stronger effect = lower value; activity change, % at 57.5 µM; 360,000 tested, 4.7% active; AID 743279; in the data active = activity change below about -50%; inconclusive = mostly about -30% to -49%
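THP-1 cells pretreated 1 hr with compounds (up to 57.5 uM final), then stimulated with LPS (250 ng/mL final) plus ATP (1.25 mM final); secreted IL-1B measured by AlphaLISA after 16 hr, decreased signal indicating inhibition.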
HT1080 IDH1KD tx – toxicity to HT-1080 IDH1 knockdown cells (counter line) | AID 686971 | Potency, µM (top dose mostly 46.1 µM), actives largely listed as cytotoxic | HT-1080 IDH1 knockdown viability, ATP luminescence, 48 h | 360,000 tested, 2% active
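IDH1KD HT-1080 cells, 750/well, RPMI + 5% FBS; compound pinned after 2 h settling; 48 h, 37 °C; CellTiter-Glo luminescence; % activity normalised to DMSO and no-cell wells; curves fitted, classed by r2 and efficacy.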
HT1080-NT tox – kills 2HG-producing HT-1080-NT fibrosarcoma cells; HT-1080-NT fibrosarcoma viability, CellTiter-Glo ATP luminescence, 48 h; Potency, µM (titrated, usually from 46.1 µM), most hits filed as cytotoxic; 360,000 tested, 1.6% active;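 also: NT is the 2HG producing partner of a matched IDH1 knockdown line; nearly all actives have a fitted effect of over 55% in size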
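HT-1080-NT; 750 cells/well; 5% FBS RPMI; 48 h compound, 37 degrees C; CellTiter-Glo luminescence; curve fitting and curve-class assignment.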
Each line names hits and unclear results; the compound was inactive in the other large screens. An excerpt weighted towards active compounds, which were near 19% of everything screened. Unless noted, calls follow the shape of the dose curve; as a rule, active = well fitted curve in the direction sought with a large enough effect; inconclusive = small, poorly fitted or top-dose-only effect, or another doubt; inactive = no such curve, though single readings can be large; an effect the other way counts as inactive or inconclusive.

C=CCNC(=O)c1ccc(Cn2c(=S)[nH]c3cc4c(cc3c2=O)OCO4)cc1	ELG1 DNA repair inconclusive, DT40 TDP1 CPT inconclusive, HT1080 IDH1KD tx inconclusive, HT1080-NT tox inconclusive
Cc1cccc(C2=NC(C(F)(F)F)(C(F)(F)F)c3c(n(-c4ccc(F)cc4)c(=O)[nH]c3=O)N2)c1	TDP1 cell noCPT 16.4µM, ELG1 DNA repair 9.2µM, DT40 TDP1 CPT 20.6µM
O=C(Oc1ccccc1/C=C\C(=O)c1cc2ccccc2o1)c1ccccc1	TDP1 cell noCPT 7.31µM, ELG1 DNA repair inconclusive, DT40 TDP1 CPT 7.31µM, HT1080 IDH1KD tx inconclusive, HT1080-NT tox inconclusive
O=C(COc1ccc(Cl)cc1)Nc1ccc(Cc2ccncc2)cc1	TDP1 cell noCPT inconclusive, DT40 TDP1 CPT inconclusive, IL-1B inflam inh -71
O=C(/C=C/c1ccccc1)NC(=O)c1ccccc1O	TDP1 cell noCPT inconclusive, ELG1 DNA repair inconclusive, DT40 TDP1 CPT inconclusive, IL-1B inflam inh -58
O=C(Nc1nc(-c2ccccn2)cs1)c1cc(S(=O)(=O)N2CCOCC2)ccc1F	TDP1 cell noCPT 2.3µM, DT40 TDP1 CPT 2.6µM, HT1080 IDH1KD tx inconclusive, HT1080-NT tox inconclusive
ClC(=Nc1cccc2ccccc12)N(c1ccccc1)c1ccccc1	TDP1 cell noCPT 11µM, DT40 TDP1 CPT 18µM (no result: ELG1 DNA repair, IL-1B inflam inh, HT1080 IDH1KD tx, HT1080-NT tox)
CN(C)c1ccc(P(=O)(OC2CCCCC2)C(O)c2ccncc2)cc1 (configuration not stated)	none
CCN(Cc1ccncc1)Cc1ccc2c(c1)CN(C(=O)c1ccccc1)CCO2	none (no result: ELG1 DNA repair, IL-1B inflam inh, HT1080 IDH1KD tx, HT1080-NT tox)
NC(=O)C1CCN(C(=O)Cn2c(-c3cccs3)cc3ccccc32)CC1	none (no result: ELG1 DNA repair, IL-1B inflam inh, HT1080 IDH1KD tx, HT1080-NT tox)
NCCO/C=C/[C@H](N)C(=O)O	none (no result: ELG1 DNA repair, IL-1B inflam inh, HT1080 IDH1KD tx, HT1080-NT tox)
CC1(C)CC(NS(=O)(=O)c2ccc3ccccc3c2)CC(C)(C)N1	none
O=C(/C=C/c1ccccc1Cl)Nc1ccc2c(c1)C(=O)NC2=O	none
CC(C)(C)c1ccc(Cn2nnc3c(=O)[nH]c(C4CCCN(C(=O)c5cccs5)C4)nc32)cc1 (configuration not stated)	TDP1 cell noCPT inconclusive, DT40 TDP1 CPT 16µM, IL-1B inflam inh inconclusive, HT1080 IDH1KD tx inconclusive, HT1080-NT tox inconclusive
COc1ccc(OCCCn2cc(/C=C3/C(=N)N4C=C(C)SC4=NC3=O)c3ccccc32)cc1	TDP1 cell noCPT 7.3µM, ELG1 DNA repair inconclusive, DT40 TDP1 CPT inconclusive
CCOC(=O)c1c(-c2ccccc2)oc2ccc(OC)cc12	TDP1 cell noCPT inconclusive
Cn1c(SCC(=O)NCc2ccco2)nnc1-c1c[nH]c2ccccc12	DT40 TDP1 CPT 21µM
Clc1ccc(CSc2nncn2-c2ccc3c(c2)OCCO3)cc1	TDP1 cell noCPT 5.8µM, DT40 TDP1 CPT 2.6µM, HT1080 IDH1KD tx 5.2µM, HT1080-NT tox 16µM (no result: IL-1B inflam inh)
Cc1ccc(-n2c(O)c(C=Nc3ccc4c(c3)OCO4)c3ccccc3c2=O)cc1C	TDP1 cell noCPT inconclusive, ELG1 DNA repair inconclusive, DT40 TDP1 CPT 7.3µM
Cc1cccc(C(=O)Nc2ccc(C(=O)N3CCCCC3C)cc2)c1 (configuration not stated)	ELG1 DNA repair inconclusive
CCOC(=O)c1c(NC(=O)c2cccnc2)sc(C(C)=O)c1C	TDP1 cell noCPT inconclusive, DT40 TDP1 CPT inconclusive
CCCCC(=O)NNC(=S)NC(=O)CCC	TDP1 cell noCPT inconclusive, ELG1 DNA repair inconclusive, DT40 TDP1 CPT inconclusive, IL-1B inflam inh -95
Fc1ccc(-c2ccc3c(c2)C2CC3CCN2Cc2ccc3c(c2)OCO3)cc1 (configuration not stated)	TDP1 cell noCPT 16µM, DT40 TDP1 CPT inconclusive (no result: ELG1 DNA repair)
O=C(OCc1cn([C@@H]2CN(C(=O)c3cccs3)[C@@H](c3ccccc3)C[C@H]2O)nn1)c1ccccc1	TDP1 cell noCPT inconclusive, DT40 TDP1 CPT inconclusive (no result: ELG1 DNA repair)
Cc1ccc(NC(=O)[C@@H]2O[C@H](CO)[C@@H](O)[C@H]2O)cc1C(F)(F)F	DT40 TDP1 CPT inconclusive (no result: ELG1 DNA repair)
CCC(=O)c1ccc2c(c1)N(CCCN1CCN(CCO)CC1)c1ccccc1S2	TDP1 cell noCPT 4.73µM, DT40 TDP1 CPT 2.99µM (no result: ELG1 DNA repair, IL-1B inflam inh, HT1080 IDH1KD tx, HT1080-NT tox)
COC(=O)c1cccc(C23CC4(C2)[C@H](CN(Cc2ccc(C(F)(F)F)cc2)[C@@H]4c2ccccc2)C3c2ccc(C(F)(F)F)cc2)c1 (some centres not stated)	TDP1 cell noCPT inconclusive, DT40 TDP1 CPT inconclusive
O=c1c(Cl)c(Cl)cnn1Cc1ccccc1Cl	TDP1 cell noCPT 1µM, ELG1 DNA repair 10µM, DT40 TDP1 CPT 2.6µM, IL-1B inflam inh -100, HT1080 IDH1KD tx 18µM, HT1080-NT tox inconclusive
O=C(c1ccccc1)N1CCN(C(=S)NCc2ccco2)CC1	ELG1 DNA repair inconclusive, HT1080 IDH1KD tx inconclusive
Cc1cccc(-n2c(O)c(C=Nc3ccc4c(c3)OCO4)c3ccccc3c2=O)n1	TDP1 cell noCPT inconclusive, ELG1 DNA repair inconclusive, DT40 TDP1 CPT inconclusive, IL-1B inflam inh inconclusive
CCCCNC(=O)CCCn1c(=O)c2ccccc2n(Cc2ccccc2C)c1=O	TDP1 cell noCPT 21µM, DT40 TDP1 CPT inconclusive (no result: ELG1 DNA repair, IL-1B inflam inh, HT1080 IDH1KD tx, HT1080-NT tox)
C/C(CC(=O)Nc1ccc(Cl)cc1Cl)=N\NC(=O)c1cnccn1	none
Oc1c(C(c2ccccn2)N2CCC(Cc3ccccc3)CC2)cc(Cl)c2cccnc12 (configuration not stated)	TDP1 cell noCPT 2.91µM, ELG1 DNA repair inconclusive, DT40 TDP1 CPT 4.11µM, IL-1B inflam inh -106.1, HT1080 IDH1KD tx 20.6µM, HT1080-NT tox inconclusive
COc1ccc(-c2noc(C3CCCN(C(=O)c4cccc(F)c4)C3)n2)cc1 (configuration not stated)	TDP1 cell noCPT 18µM, IL-1B inflam inh -69
Cc1ccc(-n2nc(CO)c(C(=O)NCc3cccnc3)n2)cc1	DT40 TDP1 CPT inconclusive (no result: ELG1 DNA repair, IL-1B inflam inh, HT1080 IDH1KD tx, HT1080-NT tox)
CCOC(=O)C1(CCOc2ccccc2)CCN(CC2CC2)CC1	none
Nc1ncnc2c1[nH]c(=S)n2C1OC(CO)C(O)C1O (configuration not stated)	none (no result: ELG1 DNA repair, IL-1B inflam inh, HT1080 IDH1KD tx, HT1080-NT tox)
